# An excerpt weighted towards active compounds, which were near 18% of everything screened.
# VDR inhibitor: Inhibitors of the vitamin D receptor (VDR): qHTS; actives 0.93% (n = 400,000); AID 504847, 2011; Potency, µM, inactives show max response, negative = inhibition, hits mostly inhibitors; VDR-SRC2-3 peptide fluorescence polarization, 2 h
#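 VDR–SRC2-3 interaction, FP format. Cmpds 23 nl via pintool, brief spin, 2 h ambient incubation.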
# KAT2A inh: qHTS Assay for Inhibitors of GCN5L2 | Potency, µM (highest dose often 58.9 µM), for the others: at the top dose activity change, negative = inhibition, usual class: inhibitors | actives 0.21% (n = 390,000) | GCN5L2 HAT assay, ThioGlo1 CoA-SH fluorescence | Histone acetyltransferase KAT2A (Homo sapiens), Q92830 | AID 504327, 2011
#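 Compounds, pin-transferred from DMSO stocks, meet 20nM GCN5L2 for 15 min before the reaction begins with H3(1-25) peptide (75uM) and acetyl-CoA (70uM). Thiol-reactive ThioGlo1 reports CoA release over 20 min at room temperature.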
# DT40 TDP1 no CPT: qHTS for Inhibitors of human tyrosyl-DNA phosphodiesterase 1 (TDP1): qHTS in cells in absence of CPT; DT40 Tdp1-/- hTDP1 cells, no CPT, ATP luminescence, 48 h; Potency, µM (top dose mostly 46.2 µM), for inactives: at the top dose activity change, negative = growth inhibition, usual class: inhibitors; actives 15% (n = 420,000); further: nearly all actives have a fitted effect of over 55% in size
#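 DT40 Tdp1-/-;hTDP1 cells, no CPT (DMSO vehicle only), 400 cells/well; compounds pin-transferred; ≥48 hr, 37 °C; CellTiter-Glo 30 min RT dark, luminescence read.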
# TDP1 block: qHTS Assay for Inhibitors of Tyrosyl-DNA Phosphodiesterase (TDP1); Tyrosyl-DNA phosphodiesterase 1 (Homo sapiens), Q9NUW8; recombinant TDP1, AlphaScreen DNA substrate cleavage; Potency, µM (top dose mostly 130 µM), for the others: at the top dose activity change, negative = inhibition, usual class: inhibitors; actives 0.28% (n = 350,000); AID 485290, 2010; further: nearly all actives have a fitted effect of over 40% in size
# Target sequence (Q9NUW8 whole entry, looked up): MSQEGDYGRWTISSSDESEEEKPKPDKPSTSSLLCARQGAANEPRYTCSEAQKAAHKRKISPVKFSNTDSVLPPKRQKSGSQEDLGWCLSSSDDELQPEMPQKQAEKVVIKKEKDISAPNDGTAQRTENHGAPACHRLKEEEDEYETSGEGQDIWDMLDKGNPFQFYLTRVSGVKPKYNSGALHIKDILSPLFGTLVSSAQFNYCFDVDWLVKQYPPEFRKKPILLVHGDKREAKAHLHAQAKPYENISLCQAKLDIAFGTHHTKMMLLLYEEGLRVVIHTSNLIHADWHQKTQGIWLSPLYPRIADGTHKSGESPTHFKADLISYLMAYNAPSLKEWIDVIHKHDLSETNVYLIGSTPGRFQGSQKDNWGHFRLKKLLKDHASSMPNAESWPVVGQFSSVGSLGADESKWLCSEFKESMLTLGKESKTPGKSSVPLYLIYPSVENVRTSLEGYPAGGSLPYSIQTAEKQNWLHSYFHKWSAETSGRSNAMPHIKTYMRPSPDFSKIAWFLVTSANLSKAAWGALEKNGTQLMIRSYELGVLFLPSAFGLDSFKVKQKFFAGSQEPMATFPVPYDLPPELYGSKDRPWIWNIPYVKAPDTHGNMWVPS
#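 E. coli-derived human Tdp1, 1 nM final. Cpd preinc 15 min RT; substrate 15 nM final, 5 min RT; AS bead mix 10 ug/ml final, 10 min RT. Signal loss = tyrosine-FITC cleavage. No-enzyme wells = max signal.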
# PLK1 PBD block: qHTS for Inhibitors of PLK1-PDB (polo-like kinase 1 - polo-box domain): Primary Screen. Plk1 PBD binding of FITC phosphopeptide, fluorescence polarization. Potency, µM, for inactives: max response, negative = inhibition, actives largely listed as inhibitors. actives 2.8% (n = 360,000); further: series mostly up to about 57 µM; nearly all actives have a fitted effect of over 65% in size
# DT40 TDP1 CPT: qHTS for Inhibitors of human tyrosyl-DNA phosphodiesterase 1 (TDP1): qHTS in cells in presence of CPT. chicken DT40 Tdp1-/-;hTDP1 cells + 20 nM CPT, ATP luminescence, 48 h. Potency, µM (highest dose often 46.2 µM), for inactives: at the top dose activity change, negative = growth inhibition, usual class: inhibitors. actives 12% (n = 420,000); further: nearly all actives have a fitted effect of over 55% in size
#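 Chicken DT40 Tdp1-/- cells stably complemented with human TDP1 were seeded at 400 cells/well in medium containing 20 nM camptothecin, exposed to pin-transferred compounds, and grown at 37 °C for at least 48 hr. Viability was read as ATP luminescence.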
# Numbers without * were called inactive; ? = inconclusive; · = no result given; ! = not confirmed by another sample; [ ] = dose if it differs, or a comment. The call rests on the fitted dose curve; in most records, active means well fitted curve in the direction sought with a large enough effect; inconclusive means small, poorly fitted or top-dose-only effect, or another doubt; inactive means no such curve, though single readings can be large; an effect the other way counts as inactive or inconclusive. On the % scale 0 is the no-effect control and ±100 the full control effect; potency means the concentration at half of the fitted maximal effect.
SMILES,VDR inhibitor,KAT2A inh,DT40 TDP1 no CPT,TDP1 block,PLK1 PBD block,DT40 TDP1 CPT
C=CCn1c(O)c(C(C)=Nc2ccc(C(=O)O)cc2)c(=O)[nH]c1=O,2%,0%,2%,·,-1%,10%
Cc1cc(S(=O)(=O)NCC(C)C)ccc1OCC(=O)N1CCN(Cc2ccccc2)CC1,5%,4%,-65%,7%,-19%,?
COc1ccc(OC(=O)N2C/C(=C/c3ccccc3)C(=O)/C(=C\c3ccccc3)C2)cc1,?,·,1.5µM*,·,-10%,1.2µM*
C/C=C(\CC)C(=O)NC(N)=O,·,·,-13%,·,·,7%
CCC(C(N)=O)N1CCCC1=O (stereo not given),13%,?,-18%,6%,·,?
c1cnc2ccc(C(c3nnnn3C3CCCCC3)N3CCN(C4CCCCC4)CC3)cc2c1 (stereo not given),-3%,·,13µM*,·,-2%,13µM*
Nn1c(COc2ccc(Cl)cc2)n[nH]c1=S,-1%,-6%,3%,2%,?,5%
[Cl][Pt+2][Cl].[NH-]C1CCCCC1[NH-] (stereo not given),50µM*,-3%,5.8µM*,·,-11%,2.3µM*
Cc1ccc(-c2cn3c(=S)[nH]nc3s2)cc1,-14%,14µM*,?,3%,-26%,-27%
CCN1C(=O)NC(=O)/C(=C\c2cn(CC(=O)N3CCCCC3C)c3ccccc23)C1=O (stereo not given),2%,1%,2%,-2%,?,-23%
O=c1c2ccccc2nc(/C=C/c2ccc3c(c2)OCO3)n1-c1ccccc1,7%,11%,23µM*,-2%,5%,?
CCN1C[C@@]2(COC)C3[C@@H](OC)C4[C@@H]1C3([C@@H]1C[C@]3(O)[C@H](OC(=O)c5ccccc5)[C@@H]1[C@]4(OC(C)=O)[C@@H](O)[C@@H]3OC)[C@H](OC)C[C@H]2O,-1%,1%,·,·,·,·
CCCCC/C=C\C/C=C\C/C=C\C/C=C\CCCC(=O)Nc1ccc(O)cc1C,0%,-17%,·,11%,·,·
S=C(SSC(=S)N1CCCCC1)N1CCCCC1,·,·,0.94µM*,·,·,0.75µM*
COc1ccc(N2C(=O)/C(=C/c3cc(C)n(-c4ccc(C)cn4)c3C)C(=O)NC2=S)c(OC)c1,-10%,-6%,?,3%,30µM*,?
O=[N+]([O-])c1cccc(NP(=O)(N2CC2)N2CC2)c1,6%,·,6.5µM*,·,4%,2.1µM*
O=c1c(F)cn(C2CCCO2)c(=O)n1Cc1c(F)cccc1Cl (stereo not given),18%,-7%,?,3%,-3%,6%
O=C(c1ccc2c(c1)N(Cc1ccc(F)cc1Cl)C(=O)c1ccccc1S2)N1CCC2(CC1)OCCO2,0%,-25%,23µM*,8%,·,23µM*
CC1=CC(=O)OC2CC3OC4C[C@@H](C)C5OC6CC7O[C@]8(C)C/C=C\C9OC%10CC%11OC(CC(C)C%12OCCO%12)CC(O)[C@]%11(C)OC%10CC9OC8C[C@]7(C)O[C@]6(C)CCC5OC4C[C@]3(C)OC12 (stereo not given in full),?,-1%,?,1%,-7%,29µM*
CCOc1ccc(-n2c(O)c(/C=C3\C=Nc4ccccc43)c(=O)[nH]c2=O)cc1,183%,-21%,-18%,·,23%,?
Cc1cccc(CN2CCc3nc(N4CCN(c5ccccn5)CC4)ncc3C2)c1,8%,22%,10µM*,-1%,·,15µM*
C[C@@]12CCC(Cl)C[C@H]1CCC1C2CC[C@]2(C)C(=O)CCC12 (stereo not given in full),-21%,-3%,20%,-3%[56.1 µM],·,6%
CCC1=C(C)C(N2CCOCC2)=NP(N2CCOCC2)(N2CCOCC2)=N1,-13%,-5%,8%,-1%,0%,15%
CC(C)(C)OC(=O)N1CCC(c2c(C(=O)N3CCN(Cc4ccccc4)CC3)cnn2-c2ccc(Cl)cc2)CC1,7%,0%,21µM*,4%,·,26µM*
Fc1ccc2c(c1)nnn2C1CCN(Cc2ccccc2)CC1,-4%,2%,-14%,6%,-6%,-20%
SMILES,VDR inhibitor,KAT2A inh,DT40 TDP1 no CPT,TDP1 block,PLK1 PBD block,DT40 TDP1 CPT
O=C(c1ccco1)N1Cc2ccccc2-n2nncc2C1,·,·,-15%,·,-7%,19%
O=c1[nH]c2ccccc2n1C1CCN(C(c2ccccc2OC(F)(F)F)c2nnnn2Cc2ccccc2)CC1 (stereo not given),·,·,10µM*,·,-4%,10µM*
COc1ccc2c(c1O)-c1cccc3c1C(C2)N(C)CC3 (stereo not given),·,·,·,9%[56.1 µM],·,·
CC(=O)N1CCN(c2ccc(N=Cc3c(O)n(Cc4ccccc4)c(=O)[nH]c3=O)cc2)CC1,-3%,-5%,?,0%[56.1 µM],4%,?
C/C(=N\N1CCCCCC1)c1c(O)n(-c2ccccc2C)c(=O)[nH]c1=O,3%,-3%,0.13µM*,1%,-1%,-66%
N#Cc1ccc2nc(-c3ccc(CN4CCC(n5c(=O)[nH]c6ccccc65)CC4)cc3)c(-c3ccccc3)nc2c1,·,·,9.2µM*,·,-10%,5.8µM*
COc1ccc(/C=C/C(=O)c2c(O)n(CCC3=CCCCC3)c(=O)[nH]c2=O)cc1,?,-15%,?,6%,?,6.5µM*
CCCC/C(C)=C/[C@@H](NP(=O)(c1ccccc1)c1ccccc1)c1ccccc1,-3%,-14%,16µM*,1%,-5%,?
C=CCN1C(=O)c2ccccc2Sc2ccc(C(=O)N3CCC4(CC3)OCCO4)cc21,-7%,-4%,?,3%,-9%,?
CCC(=NCCO)c1c(O)n(-c2ccc(Cl)cc2)c(=O)[nH]c1=O,2%,-4%,0%,7%,2%,-10%
COC(=O)C1=C(c2cc3ccccc3s2)C[C@@H]2CC[C@H]1N2C(=O)NC1CCCCC1,-19%,·,?,·,-4%,18µM*
